Data on 97 compounds can be found in PubChem BioAssay AID504444 (National Center for Advancing Translational Sciences (NCATS), 2011).

Structures are written as SMILES. Screen size: about 360,000 compounds; about 7,500 (2.1%) were called active. Where a call stands in place of a potency, no number is given. Roughly 20% stayed inconclusive and do not appear here. Only a selection was taken, and actives are over-represented in it overall. A number with no mark means an inactive call. Calls follow the shape of the dose curve; as a rule, active = well fitted inhibition curve with a large enough effect; inconclusive = small, poorly fitted or top-dose-only effect, or effect the other way; inactive = flat fitted curve, though single readings scatter.
Potency is read from the fitted curve at half-maximal effect.

The assay in a line: Nrf2 qHTS screen for inhibitors. Also: nearly all actives have a fitted effect of over 60% in size. The note with it: A549 ARE-Fluc reporter, luciferase luminescence, 18-24 h; series mostly up to 46 µM. The gist of the method: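 Cells were seeded and rested 2 h, then exposed to compounds for 18-24 h. CellTiter-Fluor was read first as a viability measure. BugLite was added 15 min before the final luminescent read of ARE-luciferase activity in A549 cells.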
With `O=C(c1ccc2c(c1)N(Cc1ccccc1)C(=O)c1ccccc1S2(=O)=O)N1CCCC1`, the Potency result was “inactive”.

Regarding `CC1=CC(C)(C)N(C(=O)CSc2nnc(-c3ccccc3)o2)c2ccc(C)cc21`, the Potency was 25.9 µM (active). Consider `COc1ccccc1-c1cc(C(F)(F)F)nc(S(=O)(=O)CCCC(=O)Nc2ccc(F)cc2F)n1`, for which the activity change, negative = inhibition was 10.4% [at 9.27 µM]. Consider `O=C(Cn1cc(SCc2cccc(Cl)c2)c2ccccc21)N1CCCCC1`, for which the Potency entry is “inactive”. The same measure, in the same setting: under `COc1cc(/C=C(\C#N)c2nc3ccccc3[nH]2)ccc1O` stands “inactive”; under `O=C(CCCC(=O)N1CCN(c2cccc(Cl)c2)CC1)c1ccccc1`, “inactive”; under `COc1cccc(CNc2nc(C(F)(F)F)nc3ccccc23)c1`, 23.1 µM (active). `Cc1cc(Br)ccc1NC(=O)Cn1cnc2sc(C)c(S(=O)(=O)N3CCN(C)CC3)c2c1=O`: the activity change, negative = inhibition is 4.06% [at 9.27 µM].

With `C/C(=N\NC(=O)Cc1ccc(Cl)cc1)c1ccccn1`, the Potency was 3.26 µM (active). Turning to `CC(=O)c1c(C)[nH]c(C(=O)OCC(=O)Nc2cc(S(=O)(=O)N3CCCCC3)ccc2C)c1C`, the Potency entry was “inactive”. Still for that read-out and setting: next, `COc1ccc(-c2onc(C)c2C)cc1S(=O)(=O)NCc1cccs1`: “inactive”; `CN(C)CCCNC(=O)/C=C/c1ccc(OCc2c(F)cccc2Cl)cc1`: 20.6 µM (active); `CCN(CC)S(=O)(=O)c1ccc(N2CCCC2)c(NC(=O)c2ccc([N+](=O)[O-])o2)c1`: “inactive”. Still for that read-out and setting: next, `Cn1c(=O)n(C)c2cc(NS(=O)(=O)c3ccc(F)cc3)ccc21`: “inactive”; `CC[C@]1(C(=O)OC)[C@H]2C(=O)N(Cc3ccccc3)C(=O)[C@H]2[C@H]2CN=C(SCc3ccc(C#N)cc3)N21`: “inactive”; `O=C(COC(=O)c1c2c(nc3ccccc13)/C(=C\c1cccs1)CCC2)Nc1ccccc1Cl`: “inactive”. Same read-out and setting: under `Cc1ccc(-c2csc(NC(=O)c3cnccn3)n2)cc1C` stands “inactive”; under `CCc1cccc2c3c([nH]c12)C(CC)(CC(=O)O)OCC3` (configuration not stated), 10.3 µM (active); under `CN(C)c1ccc(C(=O)NCC(=O)OC(C(=O)Nc2cc(C(F)(F)F)ccc2Cl)c2ccccc2)cc1` (configuration not stated), “inactive”. `Cc1cccc(NC(=O)c2ccc(COc3ccccc3[N+](=O)[O-])o2)n1`: the Potency entry is “inactive”. On the same count and under the same terms, next, `O=C(Nc1ncc([N+](=O)[O-])s1)C1COc2ccccc2O1` (configuration not stated): 14.6 µM (active); `Cc1cccc(NC(=O)CN(c2ccc(C(C)C)cc2)S(=O)(=O)c2c(C)nn(C)c2C)c1C`: “inactive”; `CC(Nc1ccc([N+](=O)[O-])cc1[N+](=O)[O-])c1ccccc1` (configuration not stated): “inactive”.

Regarding `CCCn1c2ccccc2c2cnn(CC(=O)N(CC)c3cc(C)ccc3C)c(=O)c21`, the Potency result is “inactive”. For `Cc1cccc(NC(=O)Cn2cc(S(=O)(=O)Cc3ccccc3Cl)c3ccccc32)c1`, the Potency entry is “inactive”. On the same count and under the same terms, next, `CC(=O)Nc1ccc(-c2csc(NC(=O)Nc3ccccc3)n2)cc1`: 16.4 µM (active). On the same count and under the same terms, under `CCOC(=O)N1CCc2c(sc3c2c(=O)n(-c2ccc(CC)cc2)c(=O)n3C)C1` stands “inactive”; under `CN(C)c1ccc(NC(=O)CSc2nc(-c3ccco3)cc(C(F)(F)F)n2)cc1`, “inactive”. Regarding `COc1ccccc1C(=O)NCCC(=O)N(C)Cc1cccnc1`, the Potency entry was “inactive”. Still for that read-out and setting: under `CCN1CCN(CCCNC(=O)c2ccc3c(c2)sc2nc(-c4ccc(OC)cc4)cn23)CC1` stands “inactive”; under `Cc1cccc(Nc2nc(C)nc(N)c2S(=O)(=O)c2ccccc2)c1`, “inactive”. On the same count and under the same terms, under `CCCCCCC1(C)NC(c2ccc3c(c2)OCO3)=CC(c2ccccc2O)N1` (configuration not stated) stands “inactive”; under `Cn1nc(-c2ccccc2)c(CO)c1Sc1ccccc1`, 25.9 µM (active); under `COc1ccc(CNC(=O)C(NS(=O)(=O)c2cccc3nsnc23)C(C)C)cc1` (configuration not stated), “inactive”.

As to `Cc1cc(Br)ccc1NC(=O)c1sc2ncn(CC(=O)N3CCN(c4ccccn4)CC3)c(=O)c2c1C`, the Potency was 18.4 µM (active). Still for that read-out and setting: next, `CN1CCN(C(=O)c2ccc(-c3ccc(Br)cc3)o2)CC1`: “inactive”. In the case of `CC1CC(C)CN(CC(=O)N2c3ccccc3CCc3ccccc32)C1` (configuration not stated), the Potency entry was “inactive”.

In the case of `CN1CCN(c2ccc(NC(=O)c3cc(Cl)c4c(c3)OCCO4)cc2)CC1`, the Potency result was “inactive”. Same read-out and setting: next, `Cc1ccc(CNC(=O)Cn2cnc3c(NCc4ccccc4)ncnc32)o1`: “inactive”. Turning to `O=c1n(Cc2cccc(C(F)(F)F)c2)c2ccccc2c2nc(-c3ccccc3)nn12`, the Potency entry is “inactive”.

`COc1cc(C2CC(=O)Oc3cc(OC)c(OC)c(OC)c32)cc(OC)c1OC` (configuration not stated): the Potency entry was “inactive”. With `COc1cc(OC)cc(-c2c(C#Cc3ccsc3)c3cc(-c4ccc(OC)cc4F)ccc3n2C)c1`, the Potency result was “inactive”. On the same count and under the same terms, next, `COC(=O)Cc1ccc(Oc2ncc(C(F)(F)F)cc2Cl)cc1`: “inactive”. On to `Cc1cccc(N2O[C@H]3C=CC2CCCC3)n1`, for which the Potency entry is “inactive”. Still for that read-out and setting: under `O=C(Nc1cccc(Cl)c1N1CCOCC1)c1cccnc1` stands “inactive”; under `Cc1cccc(-c2nc(SCc3ccc(Br)cc3)n3[nH]c(=O)cc3n2)c1`, “inactive”. Consider `COc1ccccc1CNC(=O)CCn1c(=O)sc2ccccc21`, for which the Potency result was “inactive”.

On to `Cc1cn(COC/C=C/c2ccccc2)c(=O)[nH]c1=O`, for which the Potency entry was “inactive”. The same measure, in the same setting: next, `Cc1cc(OCC(=O)NCC2(N(C)C)CCCCC2)cc(C)c1Cl`: “inactive”; `Cc1cccc(N=C2NC(=O)/C(=C/c3cn(C)c4ccccc34)S2)c1`: 14.6 µM (active). On to `O=C(NC(c1ccco1)c1cc(Cl)c2cccnc2c1O)c1ccccc1` (configuration not stated), for which the Potency result is “inactive”. Same read-out and setting: under `CC(C)Cn1c(-c2ccc(S(=O)(=O)N3CCOCC3)cc2)csc1=Nc1cc(Cl)ccc1Cl` stands “inactive”. On the same count and under the same terms, under `COc1ccc(C2=Nn3c(nnc3-c3ccccc3O)SC2)cc1` stands “inactive”. The same measure, in the same setting: under `Cc1cccc(N2C(=O)c3ccc(C(=O)Nc4cccc(C(=O)O)c4)cc3C2=O)c1` stands “inactive”.

For the compound `COCCN(Cc1ccco1)C(=O)Cn1ncc2c([nH]c3ccccc32)c1=O`, the Potency entry was “inactive”. The same measure, in the same setting: next, `COc1ccc(C(=O)NCC(=O)N/N=C/c2ccc([N+](=O)[O-])s2)cc1OC`: 25.9 µM (active); `O=C(CN1C(=O)NC2(CCCCCC2)C1=O)NCc1ccc(F)cc1`: “inactive”. The same measure, in the same setting: next, `CSc1ncc(Sc2ccccc2)c(C(=O)O)n1`: “inactive”. Still for that read-out and setting: under `Cn1c2ccccc2c2c(C(=O)N3CCN(c4ccc(F)cc4)CC3)cn(C3CCCC3)c(=O)c21` stands 25.9 µM (active); under `COc1ccc(NC(=O)CN2CCCN(Cc3ccccc3)S2(=O)=O)cc1`, “inactive”. As to `Cc1ccc(-c2nnc3ccc(SCC(N)=O)nn23)cc1`, the Potency result is “inactive”. Same read-out and setting: under `CC1=NN(c2ccccc2)C(=O)C1C(=O)c1ccc([N+](=O)[O-])cc1` (configuration not stated) stands 25.9 µM (active); under `Cc1onc(-c2ccccc2Cl)c1C(=O)OCC(=O)c1ccccc1`, “inactive”. On to `CCOC(=O)c1cnc(SCc2nc(N)nc(Nc3ccc(OC)cc3)n2)nc1N`, for which the Potency result is “inactive”. As for `O=C(Nc1ccc(S(=O)(=O)N2CCC(c3nc4ccccc4s3)CC2)cc1)c1ccccc1F`, the Potency entry is “inactive”. Still for that read-out and setting: under `O=C(N/N=C/c1ccoc1)c1ccc(Cl)cc1Cl` stands “inactive”.

Consider `COC(=O)[C@]1(Cc2ccccc2)N[C@H](CN(C)S(=O)(=O)c2ccc(F)cc2)[C@@H]2C(=O)N(Cc3ccccc3)C(=O)[C@@H]21`, for which the Potency entry is “inactive”.

On to `CCOC(=O)c1cccc(NS(=O)(=O)c2c(C(=O)N3CCCCCC3)c(C)n(C)c2C)c1`, for which the Potency entry is “inactive”. Same read-out and setting: next, `N#CC1=C(N)Oc2cc(N)ccc2C1c1ccccc1` (configuration not stated): “inactive”; `COc1cccc(CNC(=O)CN2C(=O)NC(Cc3ccccc3)(c3ccccc3)C2=O)c1` (configuration not stated): “inactive”; `CCOC(=O)C1=C(C)NC(=S)NC1c1cccs1` (configuration not stated): “inactive”. Same read-out and setting: under `CCCc1ccc(-c2c(C)sc(NC(=O)c3ccnn3C)c2C#N)cc1` stands 13 µM (active); under `Cc1cc(C)c(NC(=O)CSc2nc3ccncc3[nH]2)c(C)c1`, “inactive”.

With `O=C(O)CC/C(=N\NC(=O)c1ccc(F)cc1)c1ccc(Br)cc1`, the Potency entry was “inactive”. On the same count and under the same terms, under `Cc1oc(-c2ccccc2)nc1Cn1c(SCc2cccc(C(F)(F)F)c2)nc2cccnc21` stands 25.9 µM (active); under `Cc1ccc(S(=O)(=O)c2cn(Cc3ccccc3)c3cc(N4CCCC4)c(F)cc3c2=O)c(C)c1`, “inactive”. Same read-out and setting: under `COc1ccccc1N1CCN(CCCNC(=O)c2cnn(-c3ccccc3Cl)c2C2CCN(C(=O)OC(C)(C)C)CC2)CC1` stands “inactive”. Take `Cc1ccc(-n2c(=O)c3cccnc3n2CC(=O)Nc2ccccc2C(F)(F)F)cc1C`: the Potency entry was “inactive”. Still for that read-out and setting: under `COc1ccc(C(=O)NC(=S)NNC(=O)c2c(-c3ccccc3)noc2C)cc1` stands 23.1 µM (active); under `O=S(=O)(c1ccccc1)c1nc(-c2ccccc2F)oc1NCc1cccnc1`, “inactive”. Still for that read-out and setting: next, `Cc1ccccc1NC(=O)Cn1c(=O)n(CCc2ccccc2)c(=O)c2ccccc21`: “inactive”; `CC(C)(CNC(=O)Cc1ccc(Cl)cc1Cl)N1CCOCC1`: “inactive”; `COc1cccc(CNC(=O)c2n[nH]c3ccccc23)c1`: “inactive”. Still for that read-out and setting: next, `O=C(c1ccccc1F)N1CCC(c2nc3c(nnn3Cc3cccc(F)c3)c(=O)[nH]2)CC1`: “inactive”; `O=c1c([N+](=O)[O-])cccn1Cc1ccc(F)cc1Cl`: 25.9 µM (active); `COC(=O)[C@]1(Cc2ccccc2)N[C@H](CN(C)S(=O)(=O)c2ccc(OC(F)(F)F)cc2)[C@@H]2C(=O)N(C)C(=O)[C@@H]21`: “inactive”. Turning to `COc1cc(C(=O)CCc2ccc3c(c2)OCO3)cc(OC)c1OC`, the Potency result is “inactive”.

Consider `CC[n+]1cc(C)ccc1/C=C/c1ccc(N(C)C)cc1`, for which the Potency was 4.11 µM (active). Still for that read-out and setting: next, `N/C(=N\OC(=O)Nc1ccc(Cl)c(Cl)c1)c1ncc(C(F)(F)F)cc1Cl`: “inactive”; `Cc1ccc(C)n1-c1nnc(N2CCC(C(=O)NCc3ccccc3Cl)CC2)s1`: “inactive”. Still for that read-out and setting: under `O=C(Nc1ccncc1)Nc1ccc(F)cc1` stands “inactive”; under `COc1ccc(S(=O)(=O)N2C[C@H]3CON(C)[C@H]3C[C@H]2c2cccc(Br)c2)cc1`, “inactive”. As for `C=CCn1c(SCc2cccc(F)c2)nc2cc(C(=O)N3CCC(C(N)=O)CC3)ccc2c1=O`, the Potency entry was “inactive”. The same measure, in the same setting: under `COc1cc(CNCCSc2nnnn2C)ccc1OCc1ccc(Cl)cc1Cl` stands “inactive”; under `Cc1ccc(C)c(S(=O)(=O)N2CCN(c3ncnc4sccc34)CC2)c1`, 18.4 µM (active). Same read-out and setting: next, `COC(=O)c1ccc(NCc2cc(O)ccc2O)cc1`: “inactive”. As for `CC1CCN(C(=O)c2ccc3c(c2)NC(=O)CN3)CC1`, the Potency entry was “inactive”.
